In PubChem BioAssay (NCATS):
Records with an inconclusive call do not appear. The source made the active and inactive calls. Calls follow the shape of the dose curve; as a rule, active = well fitted curve in the direction sought with a large enough effect; inconclusive = small, poorly fitted or top-dose-only effect, or another doubt; inactive = no such curve, though single readings can be large; an effect the other way counts as inactive or inconclusive.

Assays:
[1] = test system: C33A; assay: Primary qHTS to identify gynecologic anti-cancer compounds using libraries of approved drugs and bioactive compounds (AID 1345084); conditions: Gynecologic cancer cell panel viability, ATPlite luminescence, 48 h; series mostly up to 57.5 µM; also: nearly all actives have a fitted effect of over 55% in size
Method in brief: (§1)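 ATP-based viability (ATPlite), 1,000 cells/well, 16 h pre-incubation, 48 h compound at 37 C, 5% CO2, 15 min RT before read.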

[2] = test system: CAOV3; assay: as above; conditions: Gynecologic cancer cell panel viability, ATPlite luminescence, 48 h; series mostly up to 57.5 µM
Method in brief: as §1

[3] = test system: CASKI; assay: as above; conditions: Gynecologic cancer cell panel viability, ATPlite luminescence, 48 h; series mostly up to 57.5 µM
Method in brief: as §1

[4] = test system: Es-2; assay: as above; conditions: Gynecologic cancer cell panel viability, ATPlite luminescence, 48 h; series mostly up to 57.5 µM
Method in brief: as §1

[5] = test system: HeLa; assay: as above; conditions: Gynecologic cancer cell panel viability, ATPlite luminescence, 48 h; series mostly up to 57.5 µM
Method in brief: as §1

[6] = test system: Hek293T; assay: as above; conditions: Gynecologic cancer cell panel viability, ATPlite luminescence, 48 h, control line for the selectivity index; series mostly up to 57.5 µM
Method in brief: as §1

[7] = test system: OV90; assay: as above; conditions: Gynecologic cancer cell panel viability, ATPlite luminescence, 48 h; series mostly up to 57.5 µM
Method in brief: as §1

[8] = test system: SKOV3; assay: as above; conditions: Gynecologic cancer cell panel viability, ATPlite luminescence, 48 h; series mostly up to 57.5 µM
Method in brief: as §1

[9] = test system: Tov-21-G; assay: as above; conditions: Gynecologic cancer cell panel viability, ATPlite luminescence, 48 h; series mostly up to 57.5 µM
Method in brief: as §1

[10] = test system: Tov112D; assay: as above; conditions: Gynecologic cancer cell panel viability, ATPlite luminescence, 48 h; series mostly up to 57.5 µM
Method in brief: as §1

[11] = test system: JEG-3; assay: as above; conditions: Gynecologic cancer cell panel viability, ATPlite luminescence, 48 h; series mostly up to 57.5 µM
Method in brief: as §1

[12] = test system: PA-1; assay: as above; conditions: Gynecologic cancer cell panel viability, ATPlite luminescence, 48 h; series mostly up to 57.5 µM
Method in brief: as §1

[13] = qHTS assay to identify inhibitors of the type 1 interferon - major histocompatibility complex class I in skeletal muscle: Counter screen cell viability and HiBit confirmation (AID 1347412); conditions: iHSKM muscle cells + IFN-b, HiBiT or CellTiter-Glo, 24 h; also: nearly all actives have a fitted effect of over 60% in size
Method in brief: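 Human myoblast knock-in line, 4.0 ng/ml IFN-beta stimulation, 24 h compound treatment. Endpoints: HiBiT lytic luminescence (HLA-B level) and CellTiter Glo (ATP). Dosing 12 concentrations, 3-fold steps, 46 uM highest final.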
% is scaled to controls: 0 for no effect and ±100 for the full control effect; potency is read from the fitted curve at half-maximal effect.

O=C1CCC=CC1(O)C(=O)OCc1ccccc1O[C@@H]1O[C@H](CO)[C@@H](O)[C@H](O)[C@H]1O (some centres undefined)
inactive: Potency [1] | Potency [2] | Potency [3] | Potency [4] | Potency [5] | Potency [6] | Potency [7] | Potency [8] | Potency [9] | Potency [10]

CC1CCC23COC(=O)C2=CC(O)CC3C1(C)CCC1=CC(O)OC1=O (centres undefined)
inactive: Potency [1] | Potency [2] | Potency [3] | Potency [4] | Potency [5] | Potency [6] | Potency [11] | Potency [7] | Potency [9] | Potency [10]

Cc1ccc(S(=O)(=O)n2ccc(-c3c(-c4ccc(Cl)cc4)noc3C)n2)cc1
inactive: Potency [2] | Potency [3] | Potency [4] | Potency [5] | Potency [6] | Potency [7] | Potency [12]
active: Potency [1] 8.91 µM

CC(C)=CCCC1(C)C=Cc2c(c(C)cc3c2[nH]c2ccccc23)O1 (centres undefined)
inactive: Potency [1] | Potency [2] | Potency [3] | Potency [4] | Potency [5] | Potency [6] | Potency [11] | Potency [9] | Potency [10]
active: Potency [8] 8.91 µM

C/C=C/C=C/C(O)=C1\C(=O)[C@]2(C)C3C(C(=O)CC/C=C/C)=C(O)C4(C)C1[C@]1(C)O[C@@]4(O)[C@@]3(C)O[C@@]12O
inactive: Potency [1] | Potency [2] | Potency [3] | Potency [4] | Potency [5] | Potency [6] | Potency [11] | Potency [12] | Potency [8] | Potency [9] | Potency [10]

NC(=O)c1cccc(-c2cc(OC(=O)NC3CCCCC3)ccc2O)c1
inactive: Potency [1] | Potency [2] | Potency [3] | Potency [4] | Potency [5] | Potency [11] | Potency [7] | Potency [12] | Potency [8]

C/C=C/c1ccc2oc(-c3ccc(O)c(OC)c3)c(C)c2c1
active: Potency [7] 20 µM
inactive: Potency [1] | Potency [2] | Potency [3] | Potency [4] | Potency [5] | Potency [6] | Potency [11] | Potency [9] | Potency [10]

CC(=O)N1CCN(Cc2ccc([C@H](C)Nc3nccc(N4C(=O)OC[C@@H]4C(C)C)n3)cc2)CC1
inactive: Potency [1] | Potency [2] | Potency [3] | Potency [4] | Potency [5] | Potency [6] | Potency [7] | Potency [8] | Potency [9] | Potency [10]

CC(Cc1cc2c(c(C(N)=O)c1)N(CCCO)CC2)NCCOc1ccccc1OCC(F)(F)F (centres undefined)
inactive: Potency [1] | Potency [2] | Potency [3] | Potency [4] | Potency [5] | Potency [6] | Potency [7] | Potency [12] | Potency [8] | Potency [9] | Potency [10]

CCN(CC)Cc1ccc(C(=O)N(CCc2ccccc2OC)[C@@H]2CCNC2)cc1
inactive: Potency [1] | Potency [2] | Potency [3] | Potency [4] | Potency [5] | Potency [6] | Potency [11] | Potency [12] | Potency [8] | Potency [9] | Potency [10]

COc1ccc([C@@]2(O)c3c(ccc(CC=C(C)C)c3O)NC(=O)[C@@H]2OC)cc1
inactive: Potency [1] | Potency [2] | Potency [3] | Potency [4] | Potency [5] | Potency [6] | Potency [7] | Potency [12] | Potency [8] | Potency [9] | Potency [10]

O=C1OCc2cc3cccc(O[C@@H]4O[C@H](CO)[C@@H](O)[C@H](O)[C@H]4O)c3c(O)c21
inactive: Potency [1] | Potency [2] | Potency [3] | Potency [4] | Potency [5] | Potency [6] | Potency [11] | Potency [12] | Potency [8] | Potency [9] | Potency [10]

Cc1cc(C(N)=O)ccc1-n1c(CCC(=O)O)ccc1-c1ccc(-n2ccnc2)cc1
inactive: Potency [1] | Potency [2] | Potency [3] | Potency [4] | Potency [5] | Potency [6] | Potency [7] | Potency [12] | Potency [9] | Potency [10]

CCOc1cc(C(=O)N2CCC(N3CCN(C)CC3)CC2)ccc1Nc1ncc2c(n1)N(C1CCCC1)c1ccccc1C(=O)N2C
inactive: Potency [1] | Potency [3] | Potency [4] | Potency [5] | Potency [6] | Potency [7] | Potency [10] | activity change, negative = inhibition ([13]; Viability, at 45.9 µM (top of the series)) -25.1%
active: Potency [2] 31.6 µM | Potency [8] 35.5 µM | Potency ([13]; HiBiT) 12.5 µM

N[C@H]1Cc2ccccc2N(O)C1=O
inactive: Potency [1] | Potency [2] | Potency [3] | Potency [4] | Potency [5] | Potency [6] | Potency [11] | Potency [12] | Potency [8] | Potency [9] | Potency [10]

N#Cc1ccc(C(=O)N2CCC3(CC2)N=C(N)c2c(F)ccc(F)c2N3)cn1
inactive: Potency [1] | Potency [2] | Potency [3] | Potency [4] | Potency [5] | Potency [6] | Potency [11] | Potency [7] | Potency [9] | Potency [10]
